# Nrf2 ARE act = qHTS of Nrf2 Activators; 410,000 tested, 0.31% active; AREc32 ARE-luciferase reporter (MCF7-derived line), luminescence, 24 h; Potency, µM (highest dose often 46.1 µM), for inactives: at the top dose activation, usual class: activators; note: % of control where 0% means no effect; nearly all actives have a fitted effect of over 65% in size
#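 AREc32 cells carrying an ARE-driven firefly luciferase, 1000 cells/well in OPTI-MEM with 5% FBS, dosed after overnight attachment and incubated 24 hr at 37 deg C. Steady-Glo luminescence read after 30 min at RT.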
# A549 viability = Nrf2 qHTS screen for inhibitors: counterscreen for cytotoxicity | A549 ARE-Fluc cells, CellTiter-Fluor viability, 18-24 h | Potency, µM (doses to about 46 µM), for inactives: top-dose activity change, negative = cytotoxicity, usual class: inhibitors | 390,000 tested, 0.16% active; note: % is set by controls: 0 for no effect and ±100 for the full control effect
#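 A549 ARE_Fluc cells in 5% FBS OPTI-MEM were exposed to compounds in concentration-response for 18-24 h at 37 deg C. Viability was read by CellTiter-Fluor fluorescence (Ex 405/Em 525) after 30 min, before the luciferase read.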
# ELG1 DNA repair = qHTS screen for small molecules that inhibit ELG1-dependent DNA repair in human embryonic kidney (HEK293T) cells expressing luciferase-tagged ELG1; HEK293T ELG1-luciferase reporter, luminescence, 16 h; DNA damage induced by 5-fluorouridine; Potency, µM (highest dose often 46.1 µM), for the others: at the top dose activity change, negative = inhibition, usual class: inhibitors; 330,000 tested, 2.3% active; note: % is set by controls: 0 for no effect and ±100 for the full control effect; nearly all actives have a fitted effect of over 55% in size
#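 Overnight (16 hr) co-exposure of 2,000 cells/well to 5-fluorouridine and compound at 37 °C preceded detection. Luciferase was quantified via ONE-Glo luminescence; loss of signal denotes inhibition.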
# Nrf2 inh = Nrf2 qHTS screen for inhibitors; 360,000 tested, 2.1% active; A549 ARE-Fluc reporter, luciferase luminescence, 18-24 h; Potency, µM (top dose mostly 46 µM), without a hit: at the highest dose activity change, negative = inhibition, most hits filed as inhibitors; note: % is set by controls: 0 for no effect and ±100 for the full control effect; nearly all actives have a fitted effect of over 60% in size
#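 Nrf2 activity is the BugLite luminescence, read 15 min after reagent at room temperature, following CellTiter-Fluor cytotoxicity readout (30 min, 37C). Compound titrations were applied for 18-24 h to 5000 A549 ARE_Fluc cells/well in 5% FBS OPTI-MEM.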
# * = called active by the depositor; ? = inconclusive; . = no result given; [ ] = remark or other dose. In the library only some 3.7% were active in any assay of this set; here they are far more common. Calls come from the whole dose curve; as a rule, active = well fitted curve in the direction sought with a large enough effect; inconclusive = small, poorly fitted or top-dose-only effect, or another doubt; inactive = no such curve, though single readings can be large; an effect the other way counts as inactive or inconclusive. Potency is the fitted concentration of half-maximal effect.
SMILES,Nrf2 ARE act,A549 viability,ELG1 DNA repair,Nrf2 inh
CN(C(=O)COC(=O)c1cccc(S(=O)(=O)N2CCCCCC2)c1)c1ccccc1,-2.1%,.,.,.
O=C(Cc1ccccc1)Nc1cc(C(=O)c2ccccc2)ccc1N1CCOCC1,-0.8%,-12.1%,25.9µM*,?
COC(=O)c1ccccc1S(=O)(=O)N(Cc1ccco1)Cc1cc2cc(OC)ccc2[nH]c1=O,0.4%,-3.0%,23.1µM*,-10.8%
CN(Cc1cccc2cnccc12)C(=O)c1cc(COc2ccc(F)cc2Cl)on1,0.5%,-1.7%,20.6µM*,?
CCN(CC)S(=O)(=O)c1ccc(C)c(NC(=S)N2CCN(C/C=C/c3ccccc3)CC2)c1,0.7%,-16.0%,11.6µM*,11.6µM*
Cc1cc(C(=O)CSc2nnc(-c3cccs3)o2)c(C)n1-c1ccccc1,-0.5%,-3.3%,?,20.6µM*
CC(Nc1nc(-c2cccnc2)nc2ccccc12)c1ccc(F)cc1 (configuration not stated),0.5%,0.6%,?,?
O=C(COc1ccccc1)N/N=C/c1ccc([N+](=O)[O-])o1,9.8%,?,?,13µM*
CC(=O)Nc1ccc2nc(NC(=O)c3ccco3)sc2c1,?,-2.0%,?,?
CN1C(=O)CC2(C=CC(=O)C=C2OC(=O)c2ccccc2)c2ccccc21 (configuration not stated),.,2.6%,.,7.7%
CCn1ccc2cc(S(=O)(=O)N3CCCN(C(=O)Nc4ccc(C)cc4)CC3)ccc21,-0.4%,8.6%,.,.
O=C(NC1CCCCC1)c1ccc(CSc2nc3ccncc3n2Cc2ccccc2)cc1,6.8%,-0.7%,.,?
O=C(C=P(c1ccccc1)(c1ccccc1)c1ccccc1)c1ccccc1-c1ccccc1C(=O)C=P(c1ccccc1)(c1ccccc1)c1ccccc1,0.2%,4.61µM*,.,2.06µM*
NC(=O)c1sc2nc3c(c(-c4ccco4)c2c1N)CCC3,-1.3%,4.8%,?,5.8µM*
Cc1cccc(Cc2c(C)nc3nc(SCC(=O)NCc4ccc(F)cc4)nn3c2C)c1,0.6%,0.0%,.,-0.4%[9.27 µM]
O=C(COC(=O)c1ncc(Cl)c(Cl)c1Cl)NC(=O)c1ccccc1,0.3%,5.2%,?,1.7%
Brc1ccc2[nH]c3c(N4CCc5ccccc5C4)ncnc3c2c1,3.0%,-13.4%,?,9.2µM*
O=S(=O)(c1ccsc1)N1CCN(c2nc(-c3cccs3)nc3ccccc23)CC1,.,0.4%,.,4.0%
O=[N+]([O-])c1ccc(C(c2sc3nc(-c4ccco4)nn3c2O)N2CCN(c3cccc(Cl)c3)CC2)cc1 (configuration not stated),3.9%,-13.4%,.,.
O=C(CSc1n[nH]c(=O)n1C1CC1)Nc1cc(Cl)ccc1Oc1ccccc1,-0.6%,?,?,18.4µM*
O=C(c1nc(-c2ccccc2)n(-c2ccccc2)n1)N1CCN(S(=O)(=O)c2ccccc2)CC1,0.4%,-7.7%,18.4µM*,?
COc1ccc(CCNC(=O)C(=O)NCC2OCCN2S(=O)(=O)c2ccc(Br)cc2)cc1OC (configuration not stated),-0.3%,3.3%,20.6µM*,-18.2%
Cc1ccc(SCc2nc(-c3ccc(C(=O)NCC(C)c4ccccc4)cc3)oc2C)cc1 (configuration not stated),4.1%,8.1%,.,9.2µM*
Cn1c(C(=O)c2ccncc2)cc2ccccc21,-0.5%,19.6%,-9.3%,-4.7%
CCN(CC)c1ncnc2sc3c(c12)CCC3,-0.3%,15.9%,14.6µM*,.
SMILES,Nrf2 ARE act,A549 viability,ELG1 DNA repair,Nrf2 inh
COc1ccccc1N(C)S(=O)(=O)c1ccc(C(=O)NNC(=O)c2ccccc2O)cc1,-1.0%,0.2%,-25.9%,0.6%
CCN(C1CCCCC1)S(=O)(=O)c1ccc(S(=O)(=O)NCCc2ccncc2)cc1,-0.6%,-5.6%,?,-16.2%
CCOCCCNC(=O)c1ccc(-n2c(-c3ccccc3)cc3c2CCCC3)cc1,11.2µM*,-5.8%,.,?
COCCNc1nc2c(c(=O)n(C)c(=O)n2C)n1Cc1cccc(C)c1,0.1%,-6.4%,20.6µM*,?
Cc1ccc(C(=O)CSC2=C(C#N)C(c3ccco3)C3=C(CC(C)(C)CC3=O)N2)cc1 (configuration not stated),5.9%,?,?,16.4µM*
COc1cc(-c2nnc3n2N=C(c2ccccc2)CS3)cc(OC)c1OC,4.8%,-20.9%,9.2µM*,?
CN(C[C@H](Cc1ccccc1)N(C[C@H](c1ccccc1)N(CCc1ccccc1)N=O)N=O)N=O,-0.5%,-1.9%,-0.8%,4.0%
Cc1nc2ccccc2c2oc(C(=O)NCCCN3CCCC(C)C3)cc12 (configuration not stated),8.4%,20.6µM*,?,?
CC(C)Cc1nc2oc3c(NCC4CCCO4)ncnc3c2c2c1CCC2 (configuration not stated),0.4%,-2.2%,11.6µM*,-2.4%
Cc1nc2ccccc2c2oc(C(=O)NCc3ccc4c(c3)OCO4)cc12,3.4%,-8.4%,?,?
O=Cc1cn(CC(=O)Nc2ccccc2)c2ccccc12,3.7%,12.3%,-19.2%,-24.0%
O=C(Nc1ccccc1N1CCOCC1)c1ccccc1NS(=O)(=O)c1ccc(F)c(F)c1,-0.4%,-18.4%,20.6µM*,20.6µM*
CN1CCN(C2=C(NS(=O)(=O)c3cccs3)C(=O)c3ccccc3C2=O)CC1,-1.4%,-19.5%,-27.6%,?
Cn1c(=O)c2cn(Cc3ccc(Cl)cc3)cc2n(C)c1=O,0.0%,15.5%,-24.9%,11.6µM*
O=C(NC1CCCC1)C(c1ccc(F)cc1)N(Cc1ccccc1)C(=O)c1csnn1 (configuration not stated),0.2%,-3.2%,-4.0%,-1.5%
COc1ccccc1-c1ccc(/C=C2\C=CC(=O)O2)o1,15.8µM*,1.1%,?,0.6%
COc1cc(-c2nc3c(c(C)nn3-c3ccccc3)c3cc(OC)c(OC)cc23)ccc1O,-0.2%,5.0%,18.4µM*,.
O=C(CC1CC2CCC1C2)N1CCN(S(=O)(=O)c2ccccc2[N+](=O)[O-])CC1 (configuration not stated),3.2%,9.3%,-26.6%,-15.3%
CC(C)CCNC(=O)c1c[nH]c2ccc(S(=O)(=O)Nc3cccc(C(F)(F)F)c3)cc2c1=O,0.2%,2.0%,.,.
Cc1ccc(-c2csc3ncnc(N4CCN(C(=O)c5ccco5)CC4)c23)cc1,2.6%,-6.1%,16.4µM*,-16.5%
COc1cc(-c2noc(-c3cccs3)n2)cc(OC)c1OC,?,4.0%,23.1µM*,5.1%
CSc1ccc(C(=O)C2CCCN(C(=O)CCc3c(C)nn(C)c3C)C2)cc1 (configuration not stated),-0.1%,-16.9%,.,9.2µM*
Clc1cccc(Cl)c1/C=N\Nc1nccs1,10µM*,0.7%,-0.2%,11.3%
O=C(NCc1ccc2c(c1)OCO2)C(=O)NCC1OCCN1S(=O)(=O)c1ccc(Cl)cc1 (configuration not stated),-0.1%,-4.9%,?,25.9µM*
Cc1nc2ccccc2n1CCOc1ccccc1,-0.3%,-3.0%,1.3%,14.6µM*
